48 molecules from PubChem BioAssay AID2685 (National Center for Advancing Translational Sciences (NCATS), 2010) can be followed below.

In all, about 320,000 compounds went through this assay and about 2,100 (0.66%) were called active. Inconclusive results (about 53%) are left out. Calls follow the shape of the dose curve; as a rule, active = well fitted inhibition curve with a large enough effect in the signal ratio, with a control signal flat (not every such curve was filed as active); inconclusive = small, poorly fitted or top-dose-only effect, or effect the other way, or a change in a side signal; inactive = flat fitted curve, though single readings scatter; the % refers to the signal ratio. Many of the other results were omitted from the sample, so actives are more common in it than they were.
Potency is read from the fitted curve at half-maximal effect.

The experiment is described as follows: qHTS Assay for Lipid Storage Modulators in Drosophila S3 Cells.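 As to cell number change: cells counted by Cell Tracker Red CMTPX staining in the red channel.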 As to lipid storage change, negative = inhibition: % is scaled to controls: 0 for no effect and ±100 for the full control effect. Particulars: BODIPY lipid droplet fluorescence, 18-24 h, cells fed with added oleic acid; cell number change: measured here: cell count max response; series mostly up to 46.1 µM. An excerpt:
NIH Molecular Libraries Probe Production Centers Network [MLPCN] NIH Chemical Genomics Center [NCGC] MLPCN Grant: 1 R03 MH085686-01 Assay Submitter (PI): Beller, Mathias; Max-Planck-Institut fur Biophysikalische Chemie NCGC Assay Overview: Storing lipids as a reservoir for energy or the anabolism of elementary metabolites is a common feature of probably all cells and is conserved from bacteria to humans. The universal cellular lipid storage organelle is the so-called lipid storage droplet (LD). Although ubiquitous, LDs share a simple structure composed of a hydrophobic core that harbors the storage lipids, which is shielded by a droplet-specific phospholipid monolayer to which proteins are attached. The current model of LD biogenesis involves an incorporation of the lipid core into the membrane leaflets of the endoplasmic reticulum (ER) followed by a subsequent budding-like maturation of a LD, which ultimately pinches off. Once released, LD volume can increase by localized lipogenesis or fusion of existing droplet. Storage lipids are re-mobilized enzymatically by lipase activity. Lipase regulation in the adipocyte is heavily studied and involves multiple components including catecholamine signaling, the LD-associated proteins Perilipin and comparative gene identification (CGI-58) and at least two lipases named hormone sensitive lipase (HSL) and adipocyte triglyceride lipase (ATGL). LD regulation outside of the adipocyte is poorly understood and only few components are known. However, there is an urgent need to learn more about ectopic fat depots as mislocalized storage of lipids, for example in the liver or muscle, is an eminent health problem associated with insulin resistance or the metabolic syndrome. We developed a laser-scanning cytometer assay to enable 1,536-well screening and combined the results of the small molecules screen with an RNAi database based on lipid storage.
Triacsin C (Sigma-Aldrich T-4540), an inhibitor of long-chain fatty acyl CoA synthetase that blocks synthesis of triglycerides, was used as a positive control for lipid under-storage. A total of 23 nL of compound solution of different concentrations were transferred to the assay plates using a Kalypsys pin tool equipped with a 1,536-pin array containing 10-nL slotted pins (FP1S10, 0.457-mm diameter, 50.8 mm long; V&P Scientific). One microliter of oleic acid (400 uM) was added, and the plate was lidded with stainless steel rubber gasket lined lids containing pinholes. […] Fluorescence was detected by excitation of the fluorophores with a 488-nm laser on an Acumen Explorer (TTP Lab Tech). The total intensity in channel 2 (500-530 nm) reflected lipid droplet accumulation. Cells were detected using channel 3 (575-640 nm) with 5-um width and 100-um depth filters. The ratio of the number of objects in PMT channel 2 over the number of objects in PMT channel 3 was also calculated. Percent activity was computed relative to an internal control (100% inhibited lipid droplet deposition due to the presence of 20 uM Triacsin C), which was added to 32 wells/plate.
In general terms: In qHTS, concentration-response curves come from the screen itself.
For `O=C(Nc1cccc(C(F)(F)F)c1)c1ccc(-n2cncn2)nc1`, the Potency entry was “inactive” and the cell number change was 5.24%.

Take `Cc1cc(-n2cnnn2)cc(C)c1S(=O)(=O)NCCOc1ccccc1`: the Potency result was “inactive” and the cell number change amounted to -19.8%.

`O=C(Nc1ccccc1[N+](=O)[O-])C1(c2ccccc2)CCOCC1`: the Potency result was “inactive” and the cell number change is -9.86%.

Regarding `Oc1ccc(C[C@@H]2CNCCN2CCc2cccc3ccccc23)cc1`, the Potency entry is “inactive” and the cell number change was -30.1%.

As to `CCOc1ccc(NC(=O)CN2C(=O)CSC(C)C2=O)cc1` (centres undefined), the Potency entry was “inactive” and the cell number change was 8.89%.

Turning to `CC(C)(/C=N/O)N(O)C=C1C=CC(=O)C=C1`, the Potency entry was “inactive” and the cell number change amounted to 1.11%.

Consider `CN(C)c1ccc(C=NCCC2(c3ccccc3)CCOC(C)(C)C2)cc1` (centres undefined), for which the Potency entry was “inactive” and the cell number change was -6.59%.

In the case of `Cc1ccc(C)c(NC(=O)CN(C)C(=O)Cc2ccccc2)c1`, the Potency result was “inactive” and the cell number change worked out at 0.0719%.

`CCCCCCCNC(=O)C1(CC2CC(c3ccc(Cl)cc3)=NO2)CCNCC1` (centres undefined): the Potency result was “inactive” and the cell number change is -6.47%.

With `CCOc1ccccc1CN1CCNC(=O)C1CC(=O)NCCN1CCOC1=O` (centres undefined), the Potency is 2.31 µM (active) and the cell number change worked out at 19.4%.

`COc1cc(NC(=O)CCc2nnc3ccc(N4CCN(C)CC4)nn23)cc(OC)c1`: the Potency result was “inactive” and the cell number change is -14.7%.

In the case of `COc1ccc(Cl)cc1NC(=O)CN(C)CC(=O)N1CC(=O)Nc2ccccc21`, the Potency is 1.3 µM (active) and the cell number change came to -5.42%.

Turning to `CCOc1ccccc1N1CC(C(=O)Nc2ccccc2N2CCCC2)CC1=O` (centres undefined), the Potency entry was “inactive”.

For `CC(C)Cn1c(=O)c2sccc2n2c(CCCC(=O)NC3CCN(Cc4ccccc4)CC3)nnc12`, the Potency entry was “inactive” and the cell number change is 6.76%.

With `COc1cc(NC(=O)CCc2c(C)[nH]c(=O)c(C#N)c2C)cc(OC)c1`, the Potency was 0.058 µM (active) and the cell number change was -2.94%.

For `COc1cc(/C=C2\C(=N)N3N=C(S(C)(=O)=O)SC3=NC2=O)ccc1OS(=O)(=O)c1ccccc1`, the Potency entry was “inactive” and the cell number change was -27%.

On to `O=C(Nc1cccc([N+](=O)[O-])c1)Nc1cccc([N+](=O)[O-])c1`, for which the Potency result is “inactive” and the cell number change stood at -6.97%.

Turning to `COc1ccc(-n2c(C)cc(C(=O)NC3CCCCC3)c2C)cc1`, the Potency entry was “inactive” and the cell number change came out at -26.1%.

Turning to `COCCN(C(=O)c1ccccc1F)c1nc(-c2ccc(OC)cc2)cs1`, the Potency entry was “inactive” and the cell number change stood at -17.2%.

`CCC(=O)Nc1ccccc1-c1nc2ccccc2[nH]c1=O`: the Potency entry was “inactive” and the cell number change is -8.79%.

With `Cc1nnc(N/N=C/c2ccco2)n1N`, the Potency result is “inactive” and the cell number change is -14%.

For `COC(=O)CSc1nnc(CNC(=O)c2ccc(S(=O)(=O)N(C)C)cc2)n1C`, the Potency result is “inactive”.

Regarding `O=C1C=C(NCCN2CCOCC2)CC(c2ccccc2)C1` (centres undefined), the Potency entry is “inactive” and the cell number change is -2.43%.

As to `CCn1c(SCC(=O)Nc2ccc(C(C)=O)cc2)nnc1C1CC1`, the Potency entry is “inactive” and the cell number change is 13.3%.

`COc1cccc(/C=C2\SC(=S)N(CCCC(=O)N3CCCCC3CCO)C2=O)c1` (centres undefined): the Potency entry was “inactive”.

As to `CCn1cc(C(=O)NCCN(CC(C)C)CC(C)C)c(=O)c2cc(S(=O)(=O)N3CCOCC3)ccc21`, the Potency was 7.31 µM (active) and the cell number change turned out to be 0.403%.

`COc1cc2c(cc1OC)C(c1ccccc1)N(C(=O)c1cccc(S(C)(=O)=O)c1)CC2` (centres undefined): the Potency result is “inactive” and the cell number change was 14.6%.

With `COc1ccc(C(=O)C[n+]2cccc(C)c2)cc1`, the Potency result is “inactive” and the cell number change is 11.3%.

In the case of `CCOC(=O)N1CCN(C2=C(NS(=O)(=O)c3ccc(NC(C)=O)cc3)C(=O)c3ccccc3C2=O)CC1`, the Potency was 18.4 µM (active) and the cell number change was -22.6%.

For the molecule `COc1ccc(-c2cc(C(=O)NC3CCCC3)no2)cc1`, the Potency entry is “inactive” and the cell number change amounted to 6.09%.

With `CCCNc1c(NS(=O)(=O)c2ccc(C)c(C)c2)c(=O)oc2ccccc12`, the Potency was 0.291 µM (active) and the cell number change was -4.13%.

As to `COc1ccc(C(C)=O)cc1COc1ccc(F)cc1`, the cell number change was -1.38% and the lipid storage change, negative = inhibition was 21.6% [at 9.22 µM] (inactive).

With `COc1ccc(NC(=O)c2ccc3c(=O)n(CC4CCCO4)c(=S)[nH]c3c2)c(OC)c1` (centres undefined), the Potency result was “inactive” and the cell number change was found to be 0.833%.

As for `COc1cc(NC(=O)c2cc3ccccc3o2)ccc1NC(=O)c1ccco1`, the Potency was 0.58 µM (active) and the cell number change is 2.99%.

Regarding `O=C(Nc1ccc(Cl)cn1)Nc1ccc(Cl)cn1`, the Potency result is “inactive”.

Regarding `Cc1ccc(S(=O)(=O)Nc2ccc3nc(C)sc3c2)c(C)c1`, the Potency was 10.3 µM (active) and the cell number change was 24.9%.

For `Cc1cc2c(cc1S(=O)(=O)N(C)c1ccccc1)n(C)c(=O)n2C`, the Potency result was “inactive” and the cell number change worked out at 9.55%.

Regarding `CS(=O)(=O)c1ccccc1C(=O)Nc1cccc(-c2nc3ccccc3o2)c1`, the Potency is 13 µM (active) and the cell number change was -20.6%.

For `c1ccc(N2CCN(c3ncccn3)CC2)cc1`, the Potency result was “inactive” and the cell number change turned out to be -7.61%.

For the molecule `CC(C)(C)C(=O)COC(=O)c1ccc2c(c1)C(=O)N(Cc1ccco1)C2=O`, the Potency was 0.259 µM (active) and the cell number change was 2.14%.

`CCCCCC(=O)Nc1nc(C)c(-c2csc(Nc3ccc(Cl)cc3)n2)s1`: the Potency entry was “inactive” and the cell number change is -19%.

Regarding `Clc1cc(CSc2ccccc2)nc(-c2ccccc2)n1`, the Potency result is “inactive”.

With `CN(CC(=O)NCc1ccc(F)cc1)S(=O)(=O)c1ccc2c(c1)c(=O)n(C)c(=O)n2C`, the Potency entry is “inactive”.

Consider `CCCCn1c(-c2ccsc2)nc2c1c(=O)[nH]c(=O)n2CCC`, for which the Potency entry was “inactive” and the cell number change was 26%.

With `COc1ccc(CC(=O)NC2CCN(Cc3nnnn3C(C)(C)C)CC2)cc1OC`, the Potency is 2.59 µM (active) and the cell number change was -1.5%.

In the case of `COC(=O)c1cc(C(=O)Nc2cccc(C)n2)cc([N+](=O)[O-])c1`, the Potency entry was “inactive”.

Take `Cn1nnc(NC(=O)c2ccccc2)n1`: the Potency result is “inactive” and the cell number change came out at -11.2%.

In the case of `CCCN(CCC)Cc1c(C(=O)N/N=C/C(C)=C\c2ccco2)nnn1-c1nonc1N`, the Potency was 11.6 µM (active) and the cell number change came out at -11.1%.
